Where “and” joins values, the source holds several entries; their conditions need not be identical. Equal entries are not always repeated. Screen size: about 5,500 compounds; about 2,000 (36%) were called active. About 18% were inconclusive and are not listed. Cut-off read from the data, not from the text of the source: active = normalized growth mostly below about 0.91 (no sharp cut-off); inconclusive = no clear call, values can overlap the other calls; inactive = mostly above about 0.92. The list shows a part of the results.
Test: chemical genetic growth profiling, strain panel (AID 1159580);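 note: tested at 20 µM; growth read once vehicle control cultures reached saturation at 30 °C; 1 = growth at the plate median or of vehicle wells; lower values mean less growth of the strain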
Conditions: S. cerevisiae deletion strains, growth OD

Measured: normalized growth

CN[C@@H](C)[C@@H](O)c1ccccc1
inactive: locus YAL021C, strain ccr4, hits give low values 0.987 | locus YAL026C, strain drs2, hits give low values 0.995 | locus YAL030W, strain snc1, hits give low values 0.995 | locus YBL061C, strain skt5, hits give low values 0.992 | locus YBR009C, strain hhf1, hits give low values 1.02 | locus YBR021W, strain FUR4, hits give low values 1.01 | locus YBR023C, strain chs3, hits give low values 0.981 | locus YBR171W, strain sec66, hits give low values 0.993 | locus YBR229C, strain ROT2, hits give low values 0.949 | locus YBR231C, strain swc5, hits give low values 0.996 | locus YBR279W, strain paf1, hits give low values 1 | locus YCL011C, strain gbp2, hits give low values 0.971 | locus YCL016C, strain dcc1, hits give low values 0.987 | locus YCL029C, strain bik1, hits give low values 0.976 | locus YCL069W, strain vba3, hits give low values 0.995 | locus YCR088W, strain abp1, hits give low values 0.995 | locus YDL005C, strain med2, hits give low values 0.994 | locus YDL035C, strain GPR1, hits give low values 0.949 | locus YDL040C, strain nat1, hits give low values 1 | locus YDL074C, strain BRE1, hits give low values 1.01 | locus YDL101C, strain DUN1, hits give low values 1 | locus YDL185W, strain tfp1, hits give low values 0.961 | locus YDL192W, strain arf1, hits give low values 0.989 | locus YDR001C, strain nth1, hits give low values 0.996 | locus YDR069C, strain doa4, hits give low values 0.993 | locus YDR101C, strain arx1, hits give low values 0.998 | locus YDR137W, strain rgp1, hits give low values 0.982 | locus YDR159W, strain sac3, hits give low values 0.943 | locus YDR162C, strain NBP2, hits give low values 0.929 | locus YDR195W, strain ref2 0.977 | locus YDR297W, strain sur2, hits give low values 1 | locus YDR318W, strain mcm21, hits give low values 0.986 | locus YDR334W, strain swr1, hits give low values 1.01 | locus YDR335W, strain msn5, hits give low values 1 | locus YDR388W, hits give low values 0.992 | locus YDR392W, strain spt3, hits give low values 0.911 | locus YDR502C, strain sam2, hits give low values 1.01 | locus YEL003W, strain gim4, hits give low values 0.996 | locus YEL037C, strain rad23, hits give low values 0.985 | locus YEL061C, strain CIN8 (second series), hits give low values 0.989 | locus YEL061C, strain CIN8, hits give low values 0.989 | locus YER015W, strain faa2, hits give low values 1 | locus YER016W, strain bim1, hits give low values 0.984 | locus YER110C, hits give low values 0.987 | locus YER111C, strain swi4, hits give low values 0.996 | locus YER155C, strain BEM2 (second series), hits give low values 0.997 | locus YER155C, strain BEM2, hits give low values 0.999 | locus YER167W, strain BCK2, hits give low values 0.982 | locus YFR010W, strain ubp6, hits give low values 0.992 | locus YGL078C, strain dbp3, hits give low values 0.996 | locus YGL086W, strain mad1, hits give low values 0.996 | locus YGL167C, strain pmr1, hits give low values 1 | locus YGL173C, strain kem1, hits give low values 0.988 | locus YGL227W, strain vid30, hits give low values 0.982 | locus YGL240W, strain doc1, hits give low values 1 | locus YGL248W, strain PDE1, hits give low values 1.01 | locus YGL253W, strain hxk2, hits give low values 0.985 | locus YGR135W, strain pre9, hits give low values 0.989 | locus YGR252W, strain gcn5, hits give low values 1.01 | locus YHR013C, strain ard1, hits give low values 0.961 | locus YHR027C, strain rpn1, hits give low values 1 | locus YHR030C, strain SLT2, hits give low values 0.977 and 1.04 | locus YHR079C, strain IRE1 (second series), hits give low values 0.993 | locus YHR079C, strain IRE1, hits give low values 1.02 | locus YHR094C, strain hxt1, hits give low values 0.985 | locus YHR129C, strain ARP1, hits give low values 0.994 | locus YHR142W, strain chs7, hits give low values 0.976 | locus YHR200W, strain rpn10, hits give low values 0.984 | locus YIL066C, strain RNR3, hits give low values 0.926 | locus YIL073C, strain SPO22, hits give low values 0.973 | locus YIL125W, strain kgd1, hits give low values 0.987 | locus YIR030C, strain dcg1, hits give low values 0.996 | locus YJL092W, strain hpr5, hits give low values 0.999 | locus YJL095W, strain BCK1 (second series), hits give low values 0.994 | locus YJL095W, strain BCK1, hits give low values 1.06 and 1.01 | locus YJL115W, strain asf1, hits give low values 0.999 | locus YJL129C, strain trk1, hits give low values 1.01 | locus YJL134W, strain LCB3, hits give low values 0.98 | locus YJL154C, strain vps35, hits give low values 0.996 | locus YJL164C, strain tpk1, hits give low values 1 | locus YJL166W, strain qcr8, hits give low values 1.01 | locus YJL168C, strain set2, hits give low values 0.995 | locus YJL187C, strain SWE1 (second series), hits give low values 1.03 | locus YJR043C, strain POL32, hits give low values 0.938 | locus YJR066W, strain TOR1, hits give low values 0.982 | locus YKL009W, strain mrt4, hits give low values 0.998
